According to the supplement of paper PMC13380429:

Key:
[1] = test system: Vero E6 infected with SARS-CoV-2; assay: morphology score (similarity to uninfected cells); higher = more like uninfected cells; conditions: 24 h
[2] = test system: Vero E6 infected with SARS-CoV-2; assay: SARS-CoV-2 infection rate relative to infected DMSO; higher = more infection, active = 60 or less; conditions: 24 h

SMILES	morphology score [1]	SARS-CoV-2 infection rate [2]
CSc1ccccc1Nc1nc(N2CCNCC2)nc2c(NCC3CC3)ncnc12 (0.833333 µM)	0.166	101% (inactive)
O=C1C(CC[S+]([O-])c2ccccc2)C(=O)N(c2ccccc2)N1c1ccccc1 (centres undefined) [sulfinpyrazone] (10 µM)	0.0498	108% (inactive)
NC(=O)OCC(O)COc1ccc(Cl)cc1 (centres undefined) [chlorphensin-carbamate] (10 µM)	-0.0129	112% (inactive)
CCOC(=O)c1ccc(-c2ccc(OC(=O)N(C)Cc3cccc(-c4ccncc4)c3)cc2)cc1 (10 µM)	0.0201	104% (inactive)
CCOc1ccc(Cc2cc([C@@H]3O[C@H](SC)[C@@H](O)[C@H](O)[C@H]3O)ccc2Cl)cc1 [sotagliflozin] (10 µM)	-0.0387	114% (inactive)
CCCCC#Cc1nc(NC)c2ncn([C@@H]3O[C@H](CO)[C@@H](O)[C@H]3O)c2n1 (10 µM)	0.143	96% (inactive)
CS(=O)(=O)c1ccc([C@@H](O)[C@@H](CF)NC(=O)C(Cl)Cl)cc1 [florfenicol] (10 µM)	-0.00265	96.5% (inactive)
C[C@H](N)C(=O)N[C@@]1(C(=O)O)C[C@@H](Sc2nnc[nH]2)[C@H]2[C@H](C(=O)O)[C@H]21 (10 µM)	-0.0396	114% (inactive)
CC1=C(C(=O)Nc2cc3cn[nH]c3cc2F)C(c2ccc(C(F)(F)F)cc2)CC(=O)N1 (centres undefined) (10 µM)	0.426	99% (inactive)
CCCN(CCC)CCc1ccc(OC)c(OCCc2ccccc2)c1 (10 µM)	0.353	86.5% (inactive)
CN[C@@H]1[C@H](O)[C@H](NC)[C@H]2O[C@@]3(O)C(=O)C[C@@H](C)O[C@H]3O[C@@H]2[C@H]1O [spectinomycin] (0.833333 µM)	0.0353	102% (inactive)
N#CN=C(NCCCCCCOc1ccc(Cl)cc1)Nc1ccncc1 (10 µM)	-0.0862	96.5% (inactive)
N[C@@H]1CCCN(c2c(/C=C3\SC(=O)NC3=O)cccc2-c2ccccc2)C1 (10 µM)	-0.0825	110% (inactive)
C[C@@H](CN)CC(=O)O [3-methyl-GABA] (10 µM)	0.0225	102% (inactive)
Nc1ccc(-c2ccc3ncc4ccc(=O)n(-c5cccc(C(F)(F)F)c5)c4c3c2)cn1 [torin-2] (10 µM)	0.162	86.5% (inactive)
CC(C)n1nc(-c2cc3cc(O)ccc3[nH]2)c2c(N)ncnc21 (10 µM)	-0.0614	95.5% (inactive)
Cc1ccc2c(Br)cc(Br)c(OC(=O)c3ccccc3)c2n1 [broxaldine] (0.833333 µM)	0.246	103% (inactive)
CN[C@@H](C)C(=O)N[C@H](C(=O)N1CCC[C@H]1C(=O)Nc1sc(-c2ncco2)nc1-c1ccccc1)C1CCCCC1 (10 µM)	0.185	102% (inactive)
CCC[C@H](N[C@@H](C)C(=O)N1[C@H](C(=O)O)C[C@@H]2CCCC[C@@H]21)C(=O)O [perindoprilat] (10 µM)	0.276	104% (inactive)
CCOC(=O)C1=C(C)NC(C)=C(C(=O)OCC)C1c1ccccc1/C=C/C(=O)OC(C)(C)C [lacidipine] (10 µM)	0.101	106% (inactive)
C=CCC1(CC(C)C)C(=O)NC(=O)NC1=O [butalbital] (10 µM)	-0.0632	117% (inactive)

SMILES	morphology score [1]	SARS-CoV-2 infection rate [2]
C=CCNC(=O)c1cc([N+](=O)[O-])cc2c(=O)[nH]c(Nc3ccc(Cl)c(Cl)c3)nc12 (10 µM)	-0.137	108% (inactive)
CCn1cc(C(=O)O)c(=O)c2cc3c(cc21)OCO3 [oxolinic-acid] (10 µM)	0.162	96% (inactive)
Cc1ccc2c(c1)[C@H]1CN(C)CC[C@H]1N2 [stobadine] (10 µM)	0.0748	98% (inactive)
CC(C)(C)NCc1cc(Nc2ccnc3cc(Cl)ccc23)c2c(c1O)CCCC2 [naphthoquine-phosphate] (10 µM)	0.103	109% (inactive)
Oc1ccc(-c2nc(-c3ccc(F)cc3)c(-c3ccncc3)[nH]2)cc1 (10 µM)	0.313	71% (inactive)
O=C(C[S+]([O-])C(c1ccccc1)c1ccccc1)NO (centres undefined) [adrafinil] (10 µM)	0.2	100% (inactive)
CN[C@@H]1[C@H](O[C@H]2[C@H](O[C@H]3[C@H](O)[C@@H](O)[C@H](NC(=N)N)[C@@H](O)[C@@H]3NC(=N)N)O[C@@H](C)[C@]2(O)CO)O[C@@H](CO)[C@H](O)[C@H]1O [dihydrostreptomycin] (10 µM)	-0.0119	114% (inactive)
COC(=O)c1c(C)[nH]c(C)c1C(=O)c1ccccc1Cc1ccccc1 (10 µM)	-0.254	118% (inactive)
CN(C)CCOC(c1ccc(Cl)cc1)c1ccccn1 (centres undefined) [carbinoxamine] (10 µM)	0.075	96% (inactive)
CNCC[C@@H](Oc1ccccc1C)c1ccccc1 [atomoxetine] (10 µM)	0.0668	102% (inactive)
COc1cccc(OC)c1C(=O)N[C@@H]1C(=O)N2[C@@H]1SC(C)(C)[C@@H]2C(=O)O [methicillin] (10 µM)	-0.0574	112% (inactive)
Cc1c(Cl)cccc1S(=O)(=O)Nc1nc(NCCc2ccccc2)nc2c1CN(Cc1ccccc1)CC2 (10 µM)	0.104	94.5% (inactive)
NC(=O)c1cccnc1 [nicotinamide] (10 µM)	0.026	108% (inactive)
c1ccc(CCCCN2CCC(c3ccccc3)CC2)cc1 (10 µM)	0.286	73.5% (inactive)
CCCCCCCCC(=O)N[C@H](CN1CCCC1)[C@H](O)c1ccc2c(c1)OCCO2 (10 µM)	0.393	71.5% (inactive)
CC(C)NCCN(C(C)C)S(=O)(=O)c1ccc(Cl)cc1Cl (10 µM)	-0.0999	110% (inactive)
OCc1cc(C(O)CNCCCCCCOCCCCc2ccccc2)ccc1O (centres undefined) [salmeterol] (10 µM)	0.465	54.5% (active)
COc1ccc(/C=C2\CCCN=C2c2cccnc2)c(OC)c1 (10 µM)	0.517	87% (inactive)
C[N+]1(C)[C@@H]2CC[C@H]1C[C@@H](OC(=O)C(CO)c1ccccc1)C2 (some centres undefined) [methylatropine-nitrate] (10 µM)	0.131	104% (inactive)
CC(C)CC(N)=O [isovaleramide] (10 µM)	0.0817	104% (inactive)
COc1cc(C2Oc3cc([C@H]4Oc5cc(O)cc(O)c5C(=O)[C@@H]4O)ccc3OC2CO)ccc1O (some centres undefined) [silibinin] (10 µM)	0.0273	104% (inactive)

SMILES	morphology score [1]	SARS-CoV-2 infection rate [2]
NNc1nncc2ccccc12 [hydralazine] (10 µM)	-0.0789	104% (inactive)
C=C(C)[C@@H]1CC[C@]2(C(=O)O)CC[C@]3(C)[C@H](CC[C@@H]4[C@@]5(C)CC[C@H](OC(=O)CC(C)(C)C(=O)O)C(C)(C)[C@@H]5CC[C@]43C)[C@@H]12 [bevirimat-dimeglumine] (10 µM)	-0.0115	113% (inactive)
CCc1c(-c2ccccc2)c(-c2ccccc2)nn1-c1ccccc1-c1cccc(OCC(=O)O)c1 (10 µM)	0.0748	96.5% (inactive)
C[N+]1([O-])[C@@H]2C[C@@H](OC(=O)[C@H](CO)c3ccccc3)C[C@H]1[C@@H]1O[C@@H]12 (some centres undefined) [scopolamine-N-oxide] (10 µM)	0.142	107% (inactive)
CN1CCN(c2ccc3ccccc3n2)CC1 [N-methylquipazine] (10 µM)	0.139	100% (inactive)
O=C(O)c1ccc(/C=C2\SC(=S)N(c3cccc(C(F)(F)F)c3)C2=O)cc1 (10 µM)	0.125	108% (inactive)
Cc1cccc(C(C)c2c[nH]cn2)c1C (centres undefined) [medetomidine] (10 µM)	-0.0614	102% (inactive)
CN(C)C(=N)NC(=N)N [metformin] (10 µM)	-0.00931	108% (inactive)
COc1ccc2c3c1O[C@H]1C[C@@H](O)C=C[C@@]31CCN(C)C2 [galantamine] (10 µM)	0.113	102% (inactive)
CC(C)[C@H](O)C(=O)N[C@@H](C)C(=O)N[C@@H]1C(=O)N(C)CCc2ccccc21 [semagacestat] (10 µM)	0.0376	120% (inactive)
O=c1c(O)c(-c2ccc(O)cc2O)oc2cc(O)cc(O)c12 [morin] (10 µM)	0.0742	108% (inactive)
CCCCCS(=O)(=O)CCCCCCCCCCn1c(-c2ccc(O)cc2)c(C)c2cc(O)ccc21 (0.833333 µM)	0.00616	102% (inactive)
O=C(O)CCC(=O)O [succinic-acid] (10 µM)	-0.0828	106% (inactive)
O=C(O)c1cn(-c2ccc(F)cc2)c2cc(N3CCNCC3)c(F)cc2c1=O [sarafloxacin] (10 µM)	0.213	93% (inactive)
CN1[C@@H]2CC[C@H]1C[C@@H](OC1c3ccccc3CCc3ccccc31)C2 [deptropine] (0.833333 µM)	0.24	100% (inactive)
CCN(CC)CCOC(=O)c1ccc(N)cc1 [procaine] (10 µM)	-0.107	115% (inactive)
Cc1cc(N2CCN([C@@H]3CN[C@H](C(=O)N4CCSC4)C3)CC2)n(-c2ccccc2)n1 [teneligliptin] (10 µM)	0.062	112% (inactive)
CCOC(=O)c1ccc(OCCC2CCN(c3ccc(C)nn3)CC2)cc1 [pirodavir] (10 µM)	0.0282	104% (inactive)
Cc1c(C(=O)NCCCO)cnn1-c1nc(-c2cccc(C(F)(F)F)c2)cs1 (10 µM)	0.107	97.5% (inactive)
NCC(=O)CCC(=O)O [5-aminolevulinic-acid] (10 µM)	0.0459	113% (inactive)
